Experimental data: PubChem BioAssay (NCI)
About 79,000 compounds went through this panel and 15% of them were active in at least one assay; those are over-represented in the sample as a whole. No stated cut-off is given here; in the data, active means growth inhibition above about 70%; inactive means the rest. Where a SMILES comes first, the peptide text is derived from it. [ ]: non-standard residue; d: D form. The star is where a group is joined. Ac5c = NC1(C(=O)O)CCCC1; Cbz = O=C(OCc1ccccc1)*; Boc = CC(C)(C)OC(=O)*; tBu = CC(C)(C)*

How the values were obtained:
[1] = NCI Yeast Anticancer Drug Screen. Data for the rad50 strain (AID 155);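 further: 0% = growth of vehicle-only cultures of the same strain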; settings: S. cerevisiae rad50 strain growth inhibition; at 50.0 µM; active compounds read high
In short: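 Vehicle-treated cultures provide the reference for the growth inhibition reported for compound-exposed, repair-deficient yeast.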

[2] = NCI Yeast Anticancer Drug Screen. Data for the mec2-1 strain (AID 157); settings: S. cerevisiae mec2-1 strain, at 50.0 µM, active compounds read high
In short: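 Readout is yeast growth inhibition, normalised to vehicle-treated controls, in the mec2-1 strain exposed to compound.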

[3] = NCI Yeast Anticancer Drug Screen. Data for the sgs1 mgt1 strain (AID 161);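 further: 0% = growth of cultures given vehicle only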; settings: S. cerevisiae sgs1 mgt1 strain, at 50.0 µM, active compounds read high
In short: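 Compounds are added to genetically altered yeast, and growth is compared with cultures given vehicle alone to give percent inhibition.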

[4] = NCI Yeast Anticancer Drug Screen. Data for the cln2 rad14 strain (AID 165);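 further: 0% = growth equal to vehicle treated cultures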; settings: S. cerevisiae cln2 rad14 strain, at 50.0 µM, active compounds read high
In short: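 Relative to vehicle controls, growth inhibition of compound-treated cln2 rad14 yeast was recorded.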

[5] = NCI Yeast Anticancer Drug Screen. Data for the bub3 strain (AID 167); settings: S. cerevisiae bub3 mutant strain, at 50.0 µM, active compounds read high
In short: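 Mutant yeast screening strain plus compound; vehicle-treated cultures serve as the 0% inhibition reference.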

[6] = NCI Yeast Anticancer Drug Screen. Data for the mlh1 rad18 strain (AID 175); settings: S. cerevisiae mlh1 rad18 strain growth inhibition; at 50.0 µM; active compounds read high
In short: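 Test agents were incubated with a yeast strain of defined genotype (DNA damage repair defect). Inhibition of growth was derived by comparison with vehicle-exposed cultures.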

Measured: growth inhibition

CC[N+](C)(CCO)C(Cc1ccccc1)c1ccccc1 (stereo unspecified)
inactive: [1] 8.5% | [2] -3.5% | [3] -0.1% | [4] -16.1% | [5] 19.5% | [6] -1.7%

CC(C)NCC(O)COc1c2ccccc2nc2ccccc12 (stereo unspecified)
inactive: [1] -8.65% | [2] -21.8% | [3] -24.2% | [4] -1.65% | [5] -20.1% | [6] 12.9%

CCC(C)(C)c1ccc(O)c(CNCCO)c1
inactive: [1] 26.8% | [2] -2.55% | [3] 2.9% | [4] -18.9% | [5] 7.55% | [6] 8.85%

COc1ccc2oc(=O)[nH]c2c1
inactive: [1] 5.3% | [2] -3.95% | [3] 9.9% | [4] 13.1% | [5] -6.9% | [6] -4.5%

CN(C)c1ccc(SC2OC(CO)C(O)C(O)C2O)cc1 (stereo unspecified)
inactive: [1] -12.8% | [2] -5.25% | [3] -7.3% | [4] -54.5% | [5] 3.7% | [6] -10%

CCOC(=O)C1NC(=O)C(C(=O)OCC)C1C(C)C (stereo unspecified)
inactive: [1] 9.45% | [2] 20.9% | [3] 0.35% | [4] -8.25% | [5] -4.05% | [6] -9.05%

COc1ccc(OC)c(NC(=O)NN(C)C)c1
inactive: [1] -31.4% | [2] -38.8% | [3] -2.25% | [4] 7.95% | [5] -21.1% | [6] -21.6%

O=[N+]([O-])c1ccc(-c2ccccc2CO)cc1
inactive: [1] -9.55% | [2] -10.2% | [3] -25.6% | [4] -33.5% | [5] -6.95% | [6] -26.6%

Cc1ccc(S(=O)(=O)ON/N=c2\ccn(C)c3ccccc23)cc1
inactive: [1] 38.1% | [2] 12.6% | [3] 19.1% | [4] -4.85% | [5] 8.05% | [6] 16.6%

NCCCc1ccc2oc3ccccc3c2c1
inactive: [1] 23.8% | [2] -14.2% | [3] 13.9% | [4] 15.5% | [5] -22.3% | [6] 24.4%

Cc1ccc(/C=C2\N=C(N3CCCC(CO)C3)NC2=O)cc1 (stereo unspecified)
inactive: [1] 18.6% | [2] -1.55% | [3] -18.3% | [4] -1.15% | [5] 1.3% | [6] -44%

COc1ccc(C2C(Cl)C(=O)N2NC(=O)c2ccccc2O)cc1OC (stereo unspecified)
inactive: [1] 2.85% | [2] -12.1% | [3] -18.6% | [4] 15.4% | [5] -22.4% | [6] -34.1%

COc1ccc(CSCc2cc(OC)c(OC)c(OC)c2)cc1
inactive: [1] -13.5% | [2] 16.8% | [3] -24.1% | [4] 0.3% | [5] 51.2% | [6] -2.15%

CCc1c2ccccc2cc2ccccc12
inactive: [1] -1% | [2] 1.85% | [3] -16.6% | [4] 9.75% | [5] 1.8% | [6] -5.95%

Nc1cccc(OCc2nc(N)nc(N)c2-c2ccc(Cl)cc2)c1
inactive: [1] -14% | [2] -14.4% | [3] -48.9% | [4] -6.6% | [5] -36% | [6] -20.9%

O=C(O)c1ccc(C(=O)c2ccccc2C(=O)O)cc1C(=O)O
inactive: [1] -8.75% | [2] 5% | [3] -44% | [4] 43.3% | [5] -23.1% | [6] -24.8%

CCOC(=O)CN1C(=O)CCC1=O
inactive: [1] -6.6% | [2] 2.55% | [3] -1.2% | [4] -3.5% | [5] 1.45% | [6] -5.95%

NCc1c(C(N)=O)ncn1Cc1ccccc1
inactive: [1] -0.95% | [2] -3.75% | [3] 5% | [4] -4.15% | [5] 7.4% | [6] -6.05%

COC(=O)C1(NC(=O)C(Cc2ccccc2)NC(=O)C(NC(=O)C(CCCCNC(=O)OC(C)(C)C)NC(=O)C(Cc2c[nH]c3ccccc23)NC(=O)C(Cc2ccccc2)NC(=O)OCc2ccccc2)C(C)OC(C)(C)C)CCCC1 (stereo unspecified) (Cbz-FWK(Boc)T(tBu)F[Ac5c]-OMe; configuration not given here)
inactive: [1] -11.9% | [2] -1.85% | [3] -26.6% | [4] 6.9% | [5] -11.4% | [6] -12.7%

O=C1OC2C(I)C3C(C4CCCCC4)C1C23 (stereo unspecified)
inactive: [1] 8.3% | [2] -3.85% | [3] 31.8% | [4] 17% | [5] 65.8% | [6] 7.7%

O=[N+]([O-])C(=C1NCCN1)C(Cl)=C(Cl)Cl
inactive: [1] -43% | [2] -27.9% | [3] 5.3% | [4] -18.6% | [5] -1.2% | [6] -26%
